For 46 compounds, coactivator binding (% of control) results are on record in PubChem BioAssay AID639 (Emory University Molecular Libraries Screening Center, 2007).

About 1,200 (1.4%) of roughly 86,000 compounds were called active. Cut-off read from the data, not from the text of the source: active = activity above about 200%; inactive = the rest. The full list was thinned out, with actives kept by preference.

Sequence of Estrogen receptor (Homo sapiens) (P03372 whole entry, looked up, the tested form may be a part): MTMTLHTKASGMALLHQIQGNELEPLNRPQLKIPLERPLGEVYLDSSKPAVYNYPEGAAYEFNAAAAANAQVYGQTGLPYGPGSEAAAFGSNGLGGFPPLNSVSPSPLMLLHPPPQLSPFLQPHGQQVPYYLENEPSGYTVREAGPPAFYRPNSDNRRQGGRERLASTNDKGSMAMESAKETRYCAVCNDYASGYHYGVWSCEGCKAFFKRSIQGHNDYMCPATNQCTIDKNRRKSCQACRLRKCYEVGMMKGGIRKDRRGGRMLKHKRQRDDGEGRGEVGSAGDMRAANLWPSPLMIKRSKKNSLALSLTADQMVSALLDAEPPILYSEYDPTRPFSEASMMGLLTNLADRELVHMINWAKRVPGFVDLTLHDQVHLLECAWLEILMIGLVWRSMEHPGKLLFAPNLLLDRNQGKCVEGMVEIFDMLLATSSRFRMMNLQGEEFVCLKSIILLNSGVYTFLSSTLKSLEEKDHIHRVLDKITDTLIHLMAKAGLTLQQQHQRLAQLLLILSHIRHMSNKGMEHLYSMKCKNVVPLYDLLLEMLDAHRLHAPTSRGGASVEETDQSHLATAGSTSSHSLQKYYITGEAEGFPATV

This test has as its target Estrogen receptor (Homo sapiens) (UniProt P03372). Put plainly: enhancers of ERα–SRC-1 coactivator binding, primary screen, biochemical, TR-FRET, ERα LBD, low estradiol (AID 639).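 Note: binding measured in presence of low estradiol as agonist stimulus; 0% = peptide alone without receptor and 100% = receptor with peptide.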 The following applies: TR-FRET ERalpha-LBD/SRC-Cy5 coactivator binding, 2 h; at 25.6 µM; stronger effect = higher value; 100 = basal binding, no effect.
In the case of `COc1ccc(-n2ncc3c(N4CCc5ccccc54)ncnc32)cc1`, the coactivator binding (% of control) is 200% [fluorescence artefact?] (active).

With `COCCNC(=O)C(c1ccc(C)o1)N(Cc1cccs1)C(=O)c1snc(C(N)=O)c1N` (stereo unspecified), the coactivator binding (% of control) is 117% (inactive).

Turning to `CCOCCCNC(=O)C(NC(=O)c1ccc(=O)[nH]c1)c1ccc(C)cc1` (stereo unspecified), the coactivator binding (% of control) is 107% (inactive).

In the case of `N#CCSc1nc2ccccc2c(=O)n1-c1ccccc1`, the coactivator binding (% of control) is 100% (inactive).

`CC1Cc2ccccc2N1C(=O)CSc1nnc(-c2ccc(S(=O)(=O)N3CCCCC3)cc2)o1` (stereo unspecified): the coactivator binding (% of control) is 304% (active).

Turning to `CS(=O)(=O)N(CC(=O)N1CCN(c2cccc(Cl)c2)CC1)c1ccccc1`, the coactivator binding (% of control) is 118% (inactive).

Take `Cc1cc(C)c2nc(N3CCCC3)c(C#N)cc2c1`: the coactivator binding (% of control) is 101% (inactive).

Turning to `CCOc1cc(-c2cc(-c3ccc(OC)cc3)nc(N)c2C#N)ccc1O`, the coactivator binding (% of control) is 146% (inactive).

As to `CN(C)c1ccnc2sc3c(=O)n(-c4ccc(Cl)cc4)cnc3c12`, the coactivator binding (% of control) was 162% (inactive).

In the case of `CCCCCN1CC(O)=C(c2ccccc2)C1=N`, the coactivator binding (% of control) is 30.5% (inactive).

As to `CCOc1ccc(NC(=O)C2CCCN(C(=O)Nc3ccccc3)C2)cc1` (stereo unspecified), the coactivator binding (% of control) is 106% (inactive).

Turning to `Cc1nc(SCC(=O)Nc2cc(C)on2)c2c3c(sc2n1)CCCC3`, the coactivator binding (% of control) was 128% (inactive).

For `Fc1ccc(-c2nnc3sc(-c4ccc5c(c4)OCO5)nn23)cc1`, the coactivator binding (% of control) was 258% (active).

Take `Cc1cccc(N(C(=O)c2ccc(CN3CCOCC3)o2)C(C(=O)NC2CCCCC2)c2ccc(F)cc2)c1` (stereo unspecified): the coactivator binding (% of control) is 114% (inactive).

With `Fc1ccc(-c2ccc(-c3nn4c(-c5ccco5)nnc4s3)o2)cc1`, the coactivator binding (% of control) is 84.9% (inactive).

Consider `CNC(=S)N1N=C(c2ccccc2)CC1c1ccc(Br)cc1` (stereo unspecified), for which the coactivator binding (% of control) is 171% (inactive).

As for `COc1ccc(OC(C)C(=O)Nc2cccnc2)cc1` (stereo unspecified), the coactivator binding (% of control) is 102% (inactive).

As for `CCc1ccc(NC(=O)CSc2nnc(-c3cnccn3)n2Cc2ccco2)cc1`, the coactivator binding (% of control) was 148% (inactive).

With `O=C(Nc1cccc(-c2nc3ncccc3o2)c1)c1ccco1`, the coactivator binding (% of control) was 108% (inactive).

As for `O=C(CSc1nnc(-c2cnccn2)n1Cc1ccco1)c1ccc(Cl)c(Cl)c1`, the coactivator binding (% of control) was 137% (inactive).

For `COc1ccc(-c2nnc(SCC(=O)c3cccs3)o2)c(OC)c1`, the coactivator binding (% of control) was 94.7% (inactive).

Turning to `COc1ccc(C(=O)Nc2nc(-c3ccc(S(=O)(=O)N4CCOCC4)cc3)cs2)cc1`, the coactivator binding (% of control) is 492% [fluorescence artefact?] (active).

Consider `C=CCn1c(SCc2c(C)noc2C)nc2sc3c(c2c1=O)CCC(C)C3` (stereo unspecified), for which the coactivator binding (% of control) was 93.6% (inactive).

On to `O=C(CN1CCCCC1)N1c2ccccc2Sc2ccc(C(F)(F)F)cc21`, for which the coactivator binding (% of control) was 113% (inactive).

With `COc1ccc(CCn2c(=N)c(C(=O)NCc3ccco3)cc3c(=O)n4cccc(C)c4nc32)cc1`, the coactivator binding (% of control) is 92.3% (inactive).

`CCc1nnc(NC(=O)CSc2nc3ccccc3c(=O)n2CCCOC)s1`: the coactivator binding (% of control) was 102% (inactive).

`Cc1nc(SCC(=O)Nc2cc(C)on2)c2c(C)c(C)sc2n1`: the coactivator binding (% of control) is 565% [fluorescence artefact?] (active).

As for `Cc1cc(C)n(-c2nc(SCC(=O)N3CCCC3)c3c4c(sc3n2)CCCC4)n1`, the coactivator binding (% of control) is 93.8% (inactive).

Regarding `COc1ccc(C2CC(c3cccs3)=Nc3ccccc3S2)cc1OC` (stereo unspecified), the coactivator binding (% of control) is 94.7% (inactive).

`CCc1c(-c2ccccc2)nc(N)c(C#N)c1-c1cccs1`: the coactivator binding (% of control) was 95.7% (inactive).

As for `Cc1ccc(C2=CSC3=NS(=O)(=O)CCN23)cc1C`, the coactivator binding (% of control) was 100% (inactive).

With `CCSc1nnc(NC(=O)Cc2ccccc2OC)s1`, the coactivator binding (% of control) is 246% [fluorescence artefact?] (active).

With `COc1ccc(CC(=O)Nc2ccc(-c3nnc(-c4ccccc4)o3)cc2)cc1`, the coactivator binding (% of control) was 184% (inactive).

For the compound `COCCn1c(SCc2nc3cc(OC)c(OC)cc3c(=O)[nH]2)nnc1-c1ccncc1`, the coactivator binding (% of control) was 112% (inactive).

Take `O=C(NCc1ccccc1)C1CCCN(S(=O)(=O)c2cccs2)C1` (stereo unspecified): the coactivator binding (% of control) is 91.1% (inactive).

Take `CCc1nnc(NC(=O)CCC(=O)NCc2ccccc2OC)s1`: the coactivator binding (% of control) was 76.9% (inactive).

For `N=c1c2c3c(sc2nc2n1CCCCC2)CCCC3`, the coactivator binding (% of control) was 113% (inactive).

Regarding `CC(C)C[C@@H](N)c1nnc(SCC(=O)c2ccc(Cl)cc2)o1`, the coactivator binding (% of control) is 100% (inactive).

With `Cc1cccc(-n2nc3c(c2NC(=O)c2ccc(Br)o2)CSC3)c1C`, the coactivator binding (% of control) is 129% (inactive).

Consider `CC1CCCC(C)N1CCCNC(=O)c1cc2c(=O)n(C)c3ccccc3c2n1C` (stereo unspecified), for which the coactivator binding (% of control) is 74.4% (inactive).

Take `Cc1cc(NC(=O)CSc2nc(C(C)C)nc3sc4c(c23)CCC(C)C4)no1` (stereo unspecified): the coactivator binding (% of control) was 269% [fluorescence artefact?] (active).

Turning to `Cc1ccc(-c2csc(SCC(=O)Nc3cc(C)on3)n2)cc1`, the coactivator binding (% of control) was 98.5% (inactive).

On to `C/C(=N\NC(=O)c1ccc(C)cc1)C1C(=O)c2ccccc2C1=O`, for which the coactivator binding (% of control) is 71.8% (inactive).

As to `CC(=O)c1ccc(S(=O)(=O)N2CCN(c3nc4c(C)c(C)ccc4cc3C#N)CC2)cc1`, the coactivator binding (% of control) was 225% [fluorescence artefact?] (active).

Consider `CCOc1ccc(-c2nnn(CC(=O)N3CCN(c4ccc(OC)cc4)CC3)n2)cc1OCC`, for which the coactivator binding (% of control) was 87.8% (inactive).

With `CCN1CCN(c2ncnc3c2oc2nc(C)c4c(c23)CC(C)(C)OC4)CC1`, the coactivator binding (% of control) is 95.8% (inactive).
